Reference: PubChem BioAssay AID1508600 (Functional Genomics Laboratory (NCATS/FGL), 2020)
Hit rate of the full screen: of about 53,000 sequences, about 3,700 (7%) were called active.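 How the source made its calls: active means gene knockdowns whose robust z-score for IL-1 alpha signal is at least 2 or at most -2, so actives lie on both sides; inactive means the rest.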 Shown is part of a subset that was picked to be rich in actives.

Assay: Components of the Cytosolic LPS Sensing Pathway: Gene Identification via Genome-wide siRNA Screen;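 further: robust z of the log signal after scaling to non-targeting control siRNA wells of the plate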
Details: RAW264.7 macrophages, IL-1a HTRF, actives lie on both sides, screened at 100 nM (by protocol), cells primed 5 h with Pam3CSK4 first
Outline: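 Supernatant IL-1a by HTRF from RAW264.7 cells primed with Pam3CSK4 (5 hours) and transfected with LipidA (24 hour) after 48h siRNA knockdown at 100 nM; cell viability checked with CellTiter-Glo.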

Q: For GGAACAUAUACUGGACAGATT against Zfp825, which z-score is on record?
A: 0.436 (inactive)

Q: Which z-score does the source give for GGUUUGAGGUAACACUAGATT against Vps39 here?
A: -0.125 (inactive)

Q: For GGCAUUCUGAAAAAAUAGCTT against Rb1cc1, which z-score is on record?
A: -1.55 (inactive)

Q: For GGUCAUCUCAGUACUACAATT against Dgat2, which z-score is on record?
A: 0.251 (inactive)

Q: For “CCAUCAUUGCUCGUAUUGGTT against Olfr656”, which z-score is on record?
A: -2.9 (active)

Q: With CCUCUUCUUGUUUCAAGGGTT against Piezo2 as the sequence, how does the z-score read?
A: 0.062 (inactive)

Q: With GCAAAAGUAUUUUGUGUCCTT against Aamp as the sequence, how does the z-score read?
A: 0.241 (inactive)

Q: Which z-score does the source give for GCUUAGACGACUAGACCUGTT against Slit2 here?
A: -0.186 (inactive)

Q: Which z-score does the source give for GUGUAUCCCAGGCUAUCACTT against Vmn1r19 here?
A: -1.17 (inactive)

Q: Which z-score does the source give for GGGUACAACUCUUUGAAGATT against Mnat1 here?
A: 0.535 (inactive)

Q: Which z-score does the source give for GGCAUCAAGCACAAGAAAATT against Sys1 here?
A: -1.16 (inactive)

Q: With GGCCUACCUAUAGAAAUGATT against Pgap1 as the sequence, how does the z-score read?
A: 0.208 (inactive)

Q: With GGCAGGAGAAAGGCCUUUUTT against Olfr535 as the sequence, how does the z-score read?
A: 0.123 (inactive)

Q: Which z-score does the source give for GCGAGAGCUAAAGUAAAAUTT against Egln1 here?
A: -0.671 (inactive)

Q: Which z-score does the source give for GCUAGUGCGCAUGUUUCUCTT against Rasgrp2 here?
A: 0.621 (inactive)

Q: With GGACAGACGUGCACUUAGATT against Garnl3 as the sequence, how does the z-score read?
A: 0.875 (inactive)

Q: Which z-score does the source give for GGUUCUUGGUGAUGAUGAGTT against Pds5a here?
A: -2.6 (active)

Q: With “GCUAGCCAGUGCAUUCACATT against Srp68” as the sequence, how does the z-score read?
A: -2.96 (active)

Q: Which z-score does the source give for GGACUCCUACAUGAUUGCUTT against Slc52a2 here?
A: -0.362 (inactive)

Q: For CGAGAAUAUUCGCCCAACCTT against Erbb3, which z-score is on record?
A: 0.682 (inactive)

Q: Which z-score does the source give for GCCAUAUAAUUUGACAGAGTT against Tarm1 here?
A: -0.0405 (inactive)

Q: With GCCCUUAAUUGAACAAAUATT against Otud7b as the sequence, how does the z-score read?
A: 0.0529 (inactive)

Q: With GGAGAAGAAGGGAAAGCAUTT against Tub as the sequence, how does the z-score read?
A: -1.4 (inactive)

Q: For GGUAUCAUUUACUUUGAACTT against Gtf2f2, which z-score is on record?
A: -0.0825 (inactive)

Q: With GGCUUAAGCAGACGUGUCATT against Lhx8 as the sequence, how does the z-score read?
A: -2.14 (active)

Q: For GGUGUUGGAUUCCAAUCCCTT against Uba5, which z-score is on record?
A: -0.462 (inactive)

Q: Which z-score does the source give for GGCAAAUUAUUAGUACAGUTT against Gabpa here?
A: 1.41 (inactive)

Q: For GGAAAGUGAUGUCACAAAATT against G3bp1, which z-score is on record?
A: 1.31 (inactive)

Q: With GGUUUGAGAGUGGUAAUCUTT against Agbl3 as the sequence, how does the z-score read?
A: 2.17 (active)
